From PubChem
An excerpt weighted towards active compounds, which were near 3.5% of everything screened.
MMP-13 inhibitor = blocks human MMP13 activity | MMP-13 fTHP FRET cleavage, Mca fluorescence | inhibition, % at 4 µM | 65,000 tested, 0.07% active | AID 570;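 active = inhibition above the mean of compound-free control plate wells plus 3 SD, cut at about 14% in these data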;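 also: 0% = DMSO wells and 100% = wells with reference MMP-13 inhibitor after basal subtraction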
ERb coact inh = blocks coactivator binding to human estrogen receptor beta | Q92731 | TR-FRET ER-beta LBD / SRC1-Cy5 peptide binding; receptor agonist-loaded with 1 µM estradiol | inhibition, % at 25.6 µM | 86,000 tested, 1.3% active | AID 633;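 active = compounds whose percent inhibition of the receptor-coactivator binding signal exceeds about 50% in the single-dose screen, limit read from the data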;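 also: 0% = receptor plus peptide wells without compound and 100% = peptide-only wells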
ERa SRC1 pot = ER-alpha (human) coactivator binding potentiation; TR-FRET ERalpha-LBD/SRC-Cy5 coactivator binding, 2 h; 100 = basal binding, no effect; coactivator binding (% of control), % at 25.6 µM; AID 639; 86,000 tested, 1.3% active; P03372; in the data active = activity above about 200%;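 also: binding measured in presence of low estradiol as agonist stimulus; 0% = peptide alone without receptor and 100% = receptor with peptide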
ERa coact inh = blocks coactivator binding to human estrogen receptor alpha. P03372. TR-FRET ER-alpha LBD / SRC-1 peptide, estradiol-bound. inhibition, % at 25.6 µM. 86,000 tested, 1.7% active; in the data active = inhibition above about 50%;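 also: 0% = receptor plus peptide control and 100% = peptide only without receptor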
Smad3 inh = blocks human Smad3 binding to FoxH1 peptide | P84022 | TR-FRET Smad3/Dy647-FoxH1 peptide binding, europium anti-His | inhibition, % at 25 µM | 88,000 tested, 0.29% active;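 active = compounds that reduce the energy-transfer binding signal between the protein and its labelled peptide by more than half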;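 also: 0% = Smad3 plus labelled peptide maximal FRET and 100% = peptide-only background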
Target sequence (P84022 whole entry, looked up): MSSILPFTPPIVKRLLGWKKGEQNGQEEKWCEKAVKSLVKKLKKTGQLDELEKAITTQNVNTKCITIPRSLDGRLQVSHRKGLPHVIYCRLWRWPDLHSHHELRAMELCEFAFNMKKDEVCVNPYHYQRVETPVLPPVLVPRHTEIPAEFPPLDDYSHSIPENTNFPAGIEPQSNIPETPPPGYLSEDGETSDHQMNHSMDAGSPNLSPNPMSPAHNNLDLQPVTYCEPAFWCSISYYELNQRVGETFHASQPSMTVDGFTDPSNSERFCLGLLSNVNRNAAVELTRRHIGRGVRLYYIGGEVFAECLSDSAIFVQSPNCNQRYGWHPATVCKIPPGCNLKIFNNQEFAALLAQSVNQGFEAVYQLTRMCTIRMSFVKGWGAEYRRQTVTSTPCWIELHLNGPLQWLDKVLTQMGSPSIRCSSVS
MT1-MMP txn act = MT1-MMP promoter transcription activation. HT1080 MT1-MMP promoter luciferase reporter, luminescence, overnight; hits give high values. activation factor at 10 µM. 86,000 tested, 0.16% active;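 active = activation factor of at least 2 for MT1-MMP transcription at 10 µM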
The depositor's hits bear a star; . = no result shown; [ ] = remark or other dose.

SMILES	MMP-13 inhibitor	ERb coact inh	ERa SRC1 pot	ERa coact inh	Smad3 inh	MT1-MMP txn act
COc1ccc2nc(SCC(=O)N3CCCCCC3)c(C#N)cc2c1	-10	9	108	10	3	1.3
O=C(NCCc1c[nH]c2ccccc12)C1Cc2ccccc2CN1C(=O)c1ccco1 (centres undefined)	-15	-1	115	-1	7	1.1
COc1ccc2c(c1)Cc1sc(NC(=O)c3ccccc3)nc1-2	.	1	113	-1	9	1
CCN(CC)c1ccc2cc(C(=O)Nc3cccnc3N3CCOCC3)c(=O)oc2c1	8	-6	116	-10	8	1
COCCNC(=O)c1ccc(C(=O)NCCOC)s1	5	3	113	-6	-1	1.2
COc1ccc(S(=O)(=O)N(C)c2ccc(C(=O)NCCC(C)C)cc2)cc1	.	1	116	7	69*	1.2
Cc1nnc(Oc2ccccc2F)c2ccccc12	2	26	128	51*	3	1.4
CCOC(=O)c1c(NC(=O)CSc2nnc(C)s2)sc2c1CCN(C)C2	-4	48	92	85*[fluorescence artefact?]	5	1.1
Cc1cccc(-c2nnc3n2N=C(c2ccc(Br)cc2)CS3)c1	0	38	297*	56*[fluorescence artefact?]	16	1.2
O=c1c2cc(N3CCOCC3)ccc2[nH]c(=S)n1CCCN1CCCCCC1	-16	50	49	75*[fluorescence artefact?]	9	1.3
C=CCNC(=O)C(C)N1C(=O)c2ccccc2C1=O (centres undefined)	0	-3	83	-1	-12	1.2
CCOC(=O)C1=C(c2ccccc2)O/C(=C(\C(=O)OC)C(F)(F)F)S1	.	9	270*[fluorescence artefact?]	8	11	1.2
CCOC(=O)c1c(NC(C)=O)sc2c(O)c(CN3CCN(CC)CC3)ccc12	4	44	200	54*[fluorescence artefact?]	14	1.1
Cc1cc(N=Cc2c(CO)cnc(C)c2O)c(N=Cc2c(CO)cnc(C)c2O)cc1C.[Zn]	.	.	.	.	93*	.
CCC(C)Sc1nc2c(cnn2-c2ccccc2)c(=O)[nH]1 (centres undefined)	2	-5	114	2	-2	1
N#CCSCC(=O)Nc1ccc(Cl)cc1	.	-3	105	-11	-13	1.1
CSc1nnc(CNC(=O)c2ccccc2)n1-c1cccc(C)c1	0	-5	127	-15	-7	1
CCn1c(=O)cc(OCC(=O)N2CCc3ccccc32)c2ccccc21	4	15	212*[fluorescence artefact?]	2	9	1.1
COc1ccc2c(c1)CC/C(=C\c1ccc(OC)c(Cn3cccn3)c1)C2=O	.	5	113	7	-13	1.2
N#Cc1c(NC(=O)c2ccncc2)sc2c1CCC2	0	91*[fluorescence artefact?]	10	91*[fluorescence artefact?]	4	1.1
CCOC(=O)c1c(NS(=O)(=O)c2ccc(Br)cc2)sc2c1CCC2	.	56*	42	61*[fluorescence artefact?]	5	1
CS(=O)(=O)Nc1ccc(Br)cc1C(=O)c1ccccc1	.	-3	94	-1	-1	1.1
COc1cccc(-c2cc(C(=O)Nc3cc(C)on3)no2)c1	-1	30	428*[fluorescence artefact?]	23	6	1.3
Cc1ccc2[nH]c(=S)cc(C)c2c1	6	60*[fluorescence artefact?]	83	16	18	1.1
CCOC(=O)C1=C(C)N=C2SC(C)C(=O)N2C1/C=C/c1ccccc1OC (centres undefined)	-1	.	.	.	.	1
SMILES	MMP-13 inhibitor	ERb coact inh	ERa SRC1 pot	ERa coact inh	Smad3 inh	MT1-MMP txn act
Cc1cccc2cc(CN(Cc3ccc(F)cc3)C(=O)N3CCOCC3)c(=O)[nH]c12	.	-14	98	-22	-5	1.2
Cc1nc(Nc2nc(-c3ccccc3)cc(=O)[nH]2)nc2ccccc12	1	-2	239*	20	21	1
Cn1c(C(=O)NCCCN2CCCC2=O)cc2c(=O)n3ccccc3nc21	-425	-3	111	-4	1	1.2
CN(c1ccc(C(=O)NCc2cccnc2)cc1)S(C)(=O)=O	3	-3	120	1	-6	1
CCOC(=O)c1sc(NC(=O)CSc2nc(C)cc(C)c2C#N)c(C#N)c1C	.	21	267*	36	-6	1.1
Cc1sc(NC(=O)CSc2nnc(-c3ccc(F)cc3)o2)c(C#N)c1C	6	20	101	52*	6	1.1
Cc1ccc2c(=O)cc(C(F)F)oc2c1	.	5	65	55*[fluorescence artefact?]	4	1.1
CSc1nc(N)nc(SCC(=O)C23CC4CC(CC(C4)C2)C3)c1C#N	-11	.	.	.	.	1
CC1=C(C(=O)Nc2ccccc2)C(c2ccccn2)n2ncnc2N1 (centres undefined)	.	6	99	-11	-7	.
Cn1c(=O)c(C(=O)Nc2ccccn2)c(O)c2ccccc21	-6	10	286*[fluorescence artefact?]	-5	24	0.5
COc1cc2c(C)nc3onc(-c4ccccc4)c3c2cc1OC	0	10	106	-2	4	1
CC(=O)c1cccc(NC(=O)Nc2ccc(C(=O)N3CCOCC3)cc2)c1	7	-7	95	6	-6	.
O=C(Cn1nnc(-c2ccccc2NC(=O)c2ccccc2F)n1)NCc1ccco1	5	14	136	29	-3	1
COc1cc(F)ccc1S(=O)(=O)N1CCN(C23CC4CC(CC(C4)C2)C3)CC1	.	2	115	9	-7	1
O=C(Nc1ccc(N2CCN(c3ccc(O)cc3)CC2)cc1)Oc1ccccc1	2	57*[fluorescence artefact?]	30	95*[fluorescence artefact?]	7	1
O=C(Nc1ccc2c(c1)OCO2)C1CCN(S(=O)(=O)c2cccs2)CC1	9	4	92	5	7	.
CCCS(=O)(=O)c1c(S(=O)(=O)CCC)c2c(C)cccn2c1C(=O)OC	.	-6	72	-4	3	1.1
c1cnc2ccc(C(c3nnnn3C3CCCC3)N3CCSCC3)cc2c1 (centres undefined)	.	1	112	-8	6	1.2
CCOC(=O)C(C)Oc1cccc2c(=O)n(CC(=O)Nc3ccc4c(c3)OCCO4)ccc12 (centres undefined)	4	28	324*	24	-20	.
CCOc1cc(-n2cnnn2)c(OCC)cc1NC(=O)c1cc2ccc(N(CC)CC)cc2oc1=O	.	53*[fluorescence artefact?]	191	84*[fluorescence artefact?]	5	.
Cc1nc2ncnn2c(N2CCN(C(=O)c3cccc(F)c3)CC2)c1C	.	1	110	-15	5	1.1
Cc1ccc(-n2c(C)nc3oc4ccccc4c(=O)c3c2=O)cc1	3	94*[fluorescence artefact?]	36	91*[fluorescence artefact?]	4	2.2*
COc1ccc(C(N)CCc2ccc(C)o2)cc1 (centres undefined)	4	74*	19	95*[fluorescence artefact?]	4	1.1
Cc1ccc(-c2nnc3sc(-c4ccc5c(c4)OCCO5)nn23)cc1	-1	16	303*	15	27	1
Cc1ccc(C(C)C)c(OCC(=O)OCc2c(C)noc2C)c1	3	51*[fluorescence artefact?]	134	-5	-10	1.2
Cc1cc(C(F)(F)F)nc(SCc2ccc(C(=O)O)o2)n1	0	9	76	4	1	1.1
